From PubChem BioAssay
GRK2 aptamer HTS – human GRK2 inhibition via aptamer displacement; P25098; bead flow cytometry, FAM-aptamer displacement from GRK2; inhibition of aptamer binding, % at 10 µM; 0.59% of 330,000 active; AID 488847;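 active = inhibition of aptamer binding above 40%, roughly 3 SD of noise, on plates passing a quality check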;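 also: median bead fluorescence of bound FAM aptamer so fluorescent compounds give negative values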
Target sequence (P25098 whole entry, looked up): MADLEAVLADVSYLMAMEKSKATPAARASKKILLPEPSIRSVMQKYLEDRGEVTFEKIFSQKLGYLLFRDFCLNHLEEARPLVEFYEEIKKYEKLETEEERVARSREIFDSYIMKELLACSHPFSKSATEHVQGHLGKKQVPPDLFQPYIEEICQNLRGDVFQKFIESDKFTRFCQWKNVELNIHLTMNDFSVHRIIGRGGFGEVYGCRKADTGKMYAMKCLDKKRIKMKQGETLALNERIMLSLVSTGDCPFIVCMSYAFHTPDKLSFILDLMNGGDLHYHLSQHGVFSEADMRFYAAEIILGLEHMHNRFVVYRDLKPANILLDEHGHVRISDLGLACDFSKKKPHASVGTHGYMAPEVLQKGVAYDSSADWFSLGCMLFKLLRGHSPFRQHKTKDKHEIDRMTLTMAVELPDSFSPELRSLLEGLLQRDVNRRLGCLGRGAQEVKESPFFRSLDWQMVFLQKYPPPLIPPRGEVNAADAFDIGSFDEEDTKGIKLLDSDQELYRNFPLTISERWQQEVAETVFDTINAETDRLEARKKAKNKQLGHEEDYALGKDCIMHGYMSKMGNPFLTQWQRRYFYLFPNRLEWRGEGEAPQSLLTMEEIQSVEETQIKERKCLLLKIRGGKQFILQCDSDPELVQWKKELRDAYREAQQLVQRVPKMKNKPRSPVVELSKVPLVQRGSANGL
MEKK2 WT-MEK5 – raises or lowers MEK5 binding to wildtype human MEKK2 PB1 domain; binding response (% of control), % at 10 µM; Q9Y2U5; bead flow cytometry, Alexa488-MEK5 binding to MEKK2 WT; actives lie on both sides; AID 1531; 1.1% of 290,000 active; in the data active = binding response below about 67% or above about 130%
MEKK2 mut-MEK5 – signal of MEK5 binding to mutant human MEKK2 PB1 domain | bead flow cytometry, Alexa488-MEK5 binding to MEKK2 mutant | percent response, % at 10 µM | 0.35% of 290,000 active; in the data active = percent response above about 24%, passing the limit was not always enough
MEKK3 PB1 HTS – raises or lowers MEK5 binding to the human MEKK3 PB1 domain; Q99759; bead-based flow cytometry, Alexa488-MEK5 binding to MEKK3; actives lie on both sides; 0 = blocked by unlabeled MEK5, 100 = vehicle; binding response (% of control), % at 10 µM; 1.4% of 290,000 active; AID 1529;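 active = binding response more than 3 SD above or below the average of its plate-row segment, actives on both sides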;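 also: Alexa488 bead fluorescence after subtracting the streptavidin-only scavenger bead signal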
B2AR ag – activates human beta-2 adrenergic receptor causing internalization. P07550. Am2.2-beta2AR cells, FAP receptor internalization, flow cytometry. response, % (test concentration not listed). 0.43% of 340,000 active. AID 504454;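 active = response above a set limit, near 3 SD of response in nonfluorescent compounds, cut at about 42% in these data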
GRK2 CP1 – human GRK2 inhibition confirmation, cherry pick 1; aptamer displacement, % at 10 µM; bead-bound GRK2, FAM-aptamer displacement, flow cytometry; 4% of 2,000 active; AID 504451; shares compounds with GRK2 aptamer HTS;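 active = aptamer displacement above 40%, near three times the noise of non-fluorescent compounds, on plates passing quality checks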;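 also: negative values mostly reflect intrinsic compound fluorescence rather than true enhancement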
FAM quench CP1 – aptamer fluorescence quenching in GRK2 counter-screen; Carboxyfluorescein RNA aptamer on beads, flow cytometry quenching; active compounds read low; fluorescence response (% of DMSO), % at 10 µM; AID 504580; 2,000 tested, under 10 active; shares compounds with GRK2 aptamer HTS;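 active = compounds that quench the bead-bound fluorescent RNA probe, cutting fluorescence to under half of the solvent control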;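 also: counterscreen run without GRK2 so only probe quenching by compound is measured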
GRK2 CP2 – confirmation of human GRK2 inhibitors binding RNA aptamer site | shares compounds with GRK2 aptamer HTS | bead-bound GRK2, FAM-aptamer displacement, flow cytometry | inhibition of aptamer binding, % at 10 µM | 360 tested, under 10 active | AID 504782;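 active = inhibition of aptamer binding above 40%, about triple the noise seen with nonglowing compounds, on plates passing quality control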;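 also: negative values mostly come from compounds that fluoresce themselves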
FAM quench SP – counter-screen for GRK2 binding hits: quenchers of fluorescent RNA aptamer | AID 588494 | shares compounds with GRK2 aptamer HTS | fluorescence response vs DMSO, % at 10 µM | carboxyfluorescein RNA aptamer beads, flow cytometry quenching; active compounds read low | 360 tested, under 10 active;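 active = response vs DMSO under 50%, meaning signal dropped by over half, treated as fluorescence quencher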;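 also: labelled aptamer on streptavidin beads without GRK2 as a quench counter-screen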
Numbers stand for hits; i = inactive; nt = no result given. Hits are enriched below; roughly 2.9% of the tested compounds scored in any of these assays.

SMILES	GRK2 aptamer HTS	MEKK2 WT-MEK5	MEKK2 mut-MEK5	MEKK3 PB1 HTS	B2AR ag	GRK2 CP1	FAM quench CP1	others
O=C(CNC(=O)c1ccc(Br)o1)Nc1ccc(F)c(S(=O)(=O)N2CCOCC2)c1	nt	nt	nt	nt	i	nt	nt
CS(=O)(=O)N(Cc1ccc(Cl)cc1)c1ccc(C(=O)NCC2CCCO2)cc1 (configuration not stated)	i	i	i	i	i	nt	nt
O=C(NC1CCCC1)C(c1ccsc1)N(Cc1ccccc1)C(=O)Cc1cccs1 (configuration not stated)	i	nt	nt	nt	i	i	i
O=C(NCc1ccccc1)c1cccc(COc2cc(Cl)ccc2Cl)c1	i	i	i	i	i	nt	nt
CN(C)CCCN(C(=O)c1ccc(S(=O)(=O)N(C)C)cc1)c1nc2ccc(F)cc2s1	i	i	i	i	i	nt	nt
COc1cc(C(=O)NCc2nnc(SCC(=O)Nc3cc(C)on3)o2)cc(OC)c1OC	74.0	i	i	i	i	i	i
O=c1c2cc(F)ccc2[nH]c(=S)n1Cc1ccc(F)cc1	i	i	i	i	i	nt	nt
NC(=O)COC(=O)CCCSc1nc2ccccc2s1	51	i	i	i	i	i	i
CC[N+](C)(C)CC/C=C1/c2ccccc2Sc2ccc(Cl)cc21	i	i	i	i	i	nt	nt
COc1ccc(CNC(=O)CNS(=O)(=O)c2cccs2)cc1	i	i	i	i	i	nt	nt
Cn1cnc(S(=O)(=O)Nc2ccc(Cl)c(C(F)(F)F)c2)c1	i	i	i	i	i	nt	nt
CC(CNC(=O)C1CCCN(S(=O)(=O)N2CCOCC2)C1)c1ccccc1 (configuration not stated)	i	i	i	i	i	nt	nt
Cc1ccc(/C=C2/C(=N)N3N=C(CC(=O)N4CCCC4)SC3=NC2=O)cc1	44.0	i	i	i	i	i	i
C=CCn1c(N)cc(=O)nc1SCC(=O)N1CCN(c2ccc(F)cc2)CC1	56.0	i	i	i	i	i	i
FC(F)(F)c1ccc2c(c1)nc1n2CCCC1	i	i	i	i	i	nt	nt
O=C(Cc1cccs1)NCc1cccc(Br)c1	55	i	i	i	i	i	i
CCOC(=O)c1ccc(NC(=O)CN(C)S(=O)(=O)c2ccc(Br)s2)cc1	i	i	i	i	i	nt	nt
Cc1onc(-c2c(F)cccc2Cl)c1C(=O)Nc1cccc(S(=O)(=O)N2CCOCC2)c1	i	nt	nt	nt	i	nt	nt
Clc1c2c(nc3ccccc13)CCC2	i	i	i	i	i	nt	nt	GRK2 CP2=i;FAM quench SP=i
CC(=O)N/N=C(\C)c1ccc2c(c1)OCCO2	72.0	i	i	i	i	i	i
CNC(C)C(=O)NC(C(=O)N1CCCC1C(=O)NNc1ccccc1)C(C)C (configuration not stated)	67	nt	nt	nt	i	i	i
O=C(c1cccc2ccccc12)C1CCCN(C(=O)c2ccc(N3CCOCC3)cc2)C1 (configuration not stated)	i	i	i	i	i	i	i
Cc1cc(C)c2sc(N(CCCN(C)C)C(=O)c3ccc(S(=O)(=O)N4CCCc5ccccc54)cc3)nc2c1	i	nt	nt	nt	i	nt	nt
Cc1nc2ccc(Cl)cc2c(-c2ccccc2)c1CC(=O)O	i	i	i	i	i	nt	nt
COc1ccc(C=NNc2nc3ccccc3s2)cc1	nt	nt	nt	nt	i	nt	nt
SMILES	GRK2 aptamer HTS	MEKK2 WT-MEK5	MEKK2 mut-MEK5	MEKK3 PB1 HTS	B2AR ag	GRK2 CP1	FAM quench CP1	others
CC(=O)c1sc(NC(=O)C(C)C)nc1C	i	i	i	i	i	nt	nt
Cc1cc2cc(CNC(=O)Nc3ccc(Cl)c(Cl)c3)ccc2n1C	i	i	i	i	i	i	i
Cc1ccc(CNC(=O)C2CCCN(Cc3cnn(-c4ccccc4)c3-n3cccc3)C2)cc1 (configuration not stated)	i	i	i	i	i	i	i
O=C(COC(=O)/C=C/c1ccc(Cl)cc1)NCCC1=CCCCC1	i	i	i	i	i	nt	nt
CCCCCCCC(=O)NNC(=O)c1ccc([N+](=O)[O-])cc1	i	i	i	i	i	nt	nt
CCCN(C(=O)c1cn(C)c(=O)c2ccccc12)c1ccccc1C	i	i	i	i	i	i	i
